The test addresses PUM1 PUF domain R5-PRH (Homo sapiens, UniProt Q14671 828-1176, C1007P;Q1011H). The test is described as follows: yeast three-hybrid, YBZ-1, SC-Leu-His + 0.5 mM 3-AT, 4 days. The note with it: tags: N-Gal4 AD-HA kept; label: inside an RPR1-promoter hybrid RNA with tandem MS2 sites; ssRNA. The gist of the method: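 The interaction score is the logarithmic change in variant frequency from input to selection. It uses log2, with a pseudocount of 1 for absent variants, and frequencies came from PCR-amplified, Illumina-sequenced repeat regions. The libraries were Pumilio-1 PUF domains randomized at the three base-contacting residues per repeat, co-expressed with matching RNA elements in strain YBZ-1 (LexA–MS2 coat fusion, HIS3 reporter). Plating lasted four days on SC-Leu (input) or SC-Leu-His + 0.5 mM 3-AT (selection).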
On to “GGCUAGAACUAGUGGAUCCCCCGGCGCCCGGCGGCUCGAGCCCGGGUAAGUGUUAAUAGUCUGCAUGCCGCCGGGCGCCAUGCCUGCAGGUCGACUCUAGAAAACAUG”, for which the binding signal was 3.48 log2 enrichment (interaction score).

For “GGCUAGAACUAGUGGAUCCCCCGGCGCCCGGCGGCUCGAGCCCGGGUAAGUGUAAAUAGUCUGCAUGCCGCCGGGCGCCAUGCCUGCAGGUCGACUCUAGAAAACAUG”, the binding signal was 3.22 log2 enrichment (interaction score).

For the sequence “GGCUAGAACUAGUGGAUCCCCCGGCGCCCGGCGGCUCGAGCCCGGGUAAGUGUGAAUAGUCUGCAUGCCGCCGGGCGCCAUGCCUGCAGGUCGACUCUAGAAAACAUG”, the binding signal was 2.93 log2 enrichment (interaction score).

Values taken from publication PMC8384837, “Expanding the binding specificity for RNA recognition by a PUF domain”.
